The structures appear in SMILES notation. Hit rate of the full screen: of about 300,000 compounds, about 1,200 (0.4%) were called active. Where a call stands in place of a potency, no number is given. Inconclusive results (about 3%) are left out. The sample holds actives, similar compounds and a random draw of the others, so the mix is not that of the screen. Calls follow the shape of the dose curve; as a rule, active = well fitted inhibition curve with a large enough effect; inconclusive = small, poorly fitted or top-dose-only effect, or another doubt; inactive = no such curve, though single readings can be large or run the other way.
Potency is read from the fitted curve at half-maximal effect.

The assay concerns the target Lysosomal alpha-glucosidase (Homo sapiens) (UniProt P10253). The experiment in a line: qHTS Assay for Inhibitors and Activators of Human alpha-Glucosidase Cleavage of Glycogen.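 Also: the screen sought inhibitors and activators.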 Particulars: recombinant GAA, glycogen substrate, Amplex Red glucose oxidase fluorescence; series mostly up to 76.3 µM. The gist of the method: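 Recombinant enzyme (4 nM final) with compounds titrated up to 77 uM and bovine liver glycogen (30 ug) in citrate pH 5.0, 0.01% Tween-20, 37 C 40 min. Released glucose detected by Amplex Red/glucose oxidase (Ex 573/Em 610); AC50 from Hill fits.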
A general note: qHTS replaces the single test concentration by a dilution series.
For `Oc1ccc(Br)cc1/C=N/Nc1ccccn1`, the Potency entry was “inactive”.

With `CC(CC(=O)N1CCN(c2ccccc2)CC1)c1ccccc1` (centres undefined), the Potency result is “inactive”.

For `CC(=O)Nc1ccc(S(=O)(=O)NNC(=O)CCc2ccccc2)cc1`, the Potency result is “inactive”.

Take `Cc1cccc2nc(-c3ccc(Cl)s3)c(Nc3ccc4c(c3)OCCO4)n12`: the Potency is 7.94 µM (active).

For the molecule `Nc1ccc(-c2nnc(-c3ccccc3)o2)cc1`, the Potency result was “inactive”.

On to `CNC(=S)Nc1ccc([N+](=O)[O-])cc1`, for which the Potency result is “inactive”.

For `CCc1cccc(NC(=O)CN(C)S(=O)(=O)c2ccc3[nH]c4c(c3c2)CCCC4)c1`, the Potency entry was “inactive”.

On to `O=C(CSC1=Nc2ccccc2C2=NC(CC(=O)NCc3ccco3)C(=O)N12)NCc1ccco1` (centres undefined), for which the Potency entry is “inactive”.

Regarding `O=c1[nH]c(=S)[nH]c2[nH]c(=S)[nH]c12`, the Potency was 39.8 µM (active).

As to `COc1ccc2c(c1)C(C)=CC(C)(C)N2C(=O)Nc1ccccc1`, the Potency is 35.5 µM (active).

As for `Cc1ccc(Cn2c(CCCNC(=O)C3CCCCC3)nc3ccccc32)cc1`, the Potency entry was “inactive”.

For the molecule `CCOC(=O)c1c(C)oc2ccc(N(C(=O)c3ccncc3)S(=O)(=O)c3ccc(CC)cc3)cc12`, the Potency entry is “inactive”.

`CCN(C(=O)CSc1nnc(C)n2c1cc1occc12)c1ccccc1`: the Potency result was “inactive”.

Turning to `Cc1nn(C(C)C(=O)NCCc2ccccc2)c(=O)c2c1sc1ccccc12` (centres undefined), the Potency result was “inactive”.

On to `Cc1c(C)c(C)c2[nH]c(=S)[nH]c2c1C`, for which the Potency entry is “inactive”.

For `Oc1ccc(/C=N/Nc2ccc(C(F)(F)F)cn2)cc1O`, the Potency was 3.52 µM (active).

Regarding `c1cnn(-c2cc(N3CCOCC3)ncn2)c1`, the Potency entry is “inactive”.

For the molecule `Cc1csc(NC(=O)NC2(C(F)(F)F)Oc3ccccc3O2)n1`, the Potency is 8.84 µM (active).

For the molecule `CC(NC(=O)CCc1cn(Cc2ccccc2Cl)c2ccccc12)c1ccccc1` (centres undefined), the Potency result is “inactive”.

Consider `CCN(CC)S(=O)(=O)c1ccc(N2CCOCC2)c(C(=O)O)c1`, for which the Potency entry is “inactive”.

On to `O=C(Nc1ccc2nc(SCC(=O)N3CCCc4ccccc43)sc2c1)c1ccc(Cl)cc1`, for which the Potency entry was “inactive”.

Regarding `O=[N+]([O-])c1cc(-c2nc(-c3ccccc3)no2)ccc1NCc1ccco1`, the Potency result is “inactive”.

Take `COc1cccc(NC(=O)CN2C(=O)c3ccccc3Sc3ncccc32)c1`: the Potency entry was “inactive”.

As to `CC(Nc1ccc(-c2nc(-c3ccco3)no2)cc1[N+](=O)[O-])c1ccccc1` (centres undefined), the Potency result was “inactive”.

As to `CCS(=O)(=O)N1CCc2cc(C(=O)N3CCN(c4ccccc4OC)CC3)ccc21`, the Potency result is “inactive”.

As to `CCOC(=O)c1c(NC(=S)NC)sc2c1CCCC2`, the Potency result is “inactive”.

For `CN(C(=O)CSc1nc2ccc(NC(=O)COc3ccccc3)cc2s1)c1ccccc1`, the Potency entry is “inactive”.

Turning to `CCC(C)NC(=O)CSC1=Nc2ccccc2C2=NC(CCC(=O)NCc3ccco3)C(=O)N12` (centres undefined), the Potency entry is “inactive”.

Turning to `Cc1cccc(NC(=O)c2cc3c(C)nn(-c4ccccc4)c3s2)c1`, the Potency entry is “inactive”.

The values are drawn from PubChem BioAssay AID2100 (National Center for Advancing Translational Sciences (NCATS), 2009).
